# Tests used:
# Test in all cases: DAPPL (digital affinity profiling via proximity ligation, sequencing); 10 mM Tris-HCl pH 7.5, 50 mM NaCl, 1 mM DTT, 4% glycerol, room temperature, 30 min; GST-TFs on glutathione beads, 16-mer random dsDNA library, 0.1% formaldehyde crosslink after washing; high values mean tight binding
# FEV = target: T1, FEV (Homo sapiens, UniProt Q99581 1-238); conditions: protein: recombinant; tags: N-terminal GST; dsDNA, one strand shown
# T1 sequence: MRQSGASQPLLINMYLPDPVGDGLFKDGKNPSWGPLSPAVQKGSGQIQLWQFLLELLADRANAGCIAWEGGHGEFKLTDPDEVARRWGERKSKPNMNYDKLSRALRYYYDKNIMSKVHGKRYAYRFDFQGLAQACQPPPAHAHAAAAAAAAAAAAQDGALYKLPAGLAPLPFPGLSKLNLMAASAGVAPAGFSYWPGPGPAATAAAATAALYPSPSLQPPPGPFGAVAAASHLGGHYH
# Procedure, shortened: (§1)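 Pools of DNA-barcoded human transcription factors, expressed in yeast as GST fusions on glutathione beads and combined with a tag-only sample, were incubated with 200 nmole of a 16-mer random double-stranded DNA library. Incubation took 30 min at room temperature in Tris/NaCl/DTT/glycerol buffer and was followed by washing, 0.1% formaldehyde crosslinking, proximity ligation (BsaI/T4 ligase, 1 h, 37 °C), PCR amplification and sequencing on an Illumina NextSeq500. Binding signal is the ratio of a hexamer's read frequency for a factor to its frequency for the tag-only sample.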
# ETV5 = ETV5 (Homo sapiens, UniProt P41161 1-510); conditions: protein: recombinant; tags: N-terminal GST; dsDNA, one strand shown
# Procedure, shortened: as §1
# HSF1 = HSF1 (Homo sapiens, UniProt Q00613 1-529); conditions: protein: recombinant; tags: N-terminal GST; chain copies: 3; dsDNA, one strand shown
# Procedure, shortened: as §1
# SPIC = target: T2, SPIC (Homo sapiens, UniProt Q8N5J4 1-248); conditions: protein: recombinant; tags: N-terminal GST; dsDNA, one strand shown
# T2 sequence: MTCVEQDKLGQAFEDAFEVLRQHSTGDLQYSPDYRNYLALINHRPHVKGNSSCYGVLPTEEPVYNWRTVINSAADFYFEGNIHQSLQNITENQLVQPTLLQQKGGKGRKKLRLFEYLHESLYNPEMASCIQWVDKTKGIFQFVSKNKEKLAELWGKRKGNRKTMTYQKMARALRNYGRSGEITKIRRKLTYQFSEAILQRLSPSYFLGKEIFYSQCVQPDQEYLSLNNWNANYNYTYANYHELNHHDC
# Procedure, shortened: as §1
# ELF4 = ELF4 (Homo sapiens, UniProt Q99607 1-663); conditions: protein: recombinant; tags: N-terminal GST; dsDNA, one strand shown
# Procedure, shortened: as §1
# ELK4 = target: T3, ELK4 (Homo sapiens, UniProt P28324-2 1-405); conditions: protein: recombinant; tags: N-terminal GST; dsDNA, one strand shown
# T3 sequence: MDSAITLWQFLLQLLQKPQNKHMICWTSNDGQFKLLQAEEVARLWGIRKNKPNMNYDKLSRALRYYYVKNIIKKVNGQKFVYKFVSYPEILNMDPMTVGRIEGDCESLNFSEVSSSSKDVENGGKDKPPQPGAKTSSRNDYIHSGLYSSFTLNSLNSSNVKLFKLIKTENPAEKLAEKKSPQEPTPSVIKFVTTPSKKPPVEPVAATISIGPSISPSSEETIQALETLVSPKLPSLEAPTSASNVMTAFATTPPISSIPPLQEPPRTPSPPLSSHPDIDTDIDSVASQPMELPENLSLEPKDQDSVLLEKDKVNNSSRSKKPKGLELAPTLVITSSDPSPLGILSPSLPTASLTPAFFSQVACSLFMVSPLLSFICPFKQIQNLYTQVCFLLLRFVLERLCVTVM
# Procedure, shortened: as §1
# ETV2 = target: T4, ETV2 (Homo sapiens, UniProt O00321 1-342); conditions: protein: recombinant; tags: N-terminal GST; dsDNA, one strand shown
# T4 sequence: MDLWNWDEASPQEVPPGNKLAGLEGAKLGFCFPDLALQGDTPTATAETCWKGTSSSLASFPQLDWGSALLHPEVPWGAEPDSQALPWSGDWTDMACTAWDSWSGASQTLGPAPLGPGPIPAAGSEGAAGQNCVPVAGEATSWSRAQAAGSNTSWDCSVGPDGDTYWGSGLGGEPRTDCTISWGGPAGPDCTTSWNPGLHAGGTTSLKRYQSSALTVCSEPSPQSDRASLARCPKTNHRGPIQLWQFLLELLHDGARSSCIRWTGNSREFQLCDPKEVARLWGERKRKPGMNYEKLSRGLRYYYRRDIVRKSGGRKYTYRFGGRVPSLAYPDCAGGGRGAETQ
# Procedure, shortened: as §1
# ELF3 = target: T5, ELF3 (Homo sapiens, UniProt P78545 1-371); conditions: protein: recombinant; tags: N-terminal GST; dsDNA, one strand shown
# T5 sequence: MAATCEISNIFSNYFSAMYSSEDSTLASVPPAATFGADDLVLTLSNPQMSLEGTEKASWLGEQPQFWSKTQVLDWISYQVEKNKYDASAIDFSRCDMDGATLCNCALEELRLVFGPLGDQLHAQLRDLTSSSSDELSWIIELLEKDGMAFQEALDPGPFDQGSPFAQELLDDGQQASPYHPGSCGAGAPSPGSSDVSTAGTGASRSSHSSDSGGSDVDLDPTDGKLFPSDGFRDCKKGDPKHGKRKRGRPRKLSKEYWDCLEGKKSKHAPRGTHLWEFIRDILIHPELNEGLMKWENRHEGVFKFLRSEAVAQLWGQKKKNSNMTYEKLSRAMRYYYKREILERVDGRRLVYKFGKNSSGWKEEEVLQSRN
# Procedure, shortened: as §1
# CRX = CRX (Homo sapiens, UniProt O43186 1-299); conditions: protein: recombinant; tags: N-terminal GST; dsDNA, one strand shown
# Procedure, shortened: as §1
# ETV1 = ETV1 (Homo sapiens, UniProt P50549 1-477); conditions: protein: recombinant; tags: N-terminal GST; dsDNA, one strand shown
# Procedure, shortened: as §1
# ERF = target: T6, ERF (Homo sapiens, UniProt P50548 1-548); conditions: protein: recombinant; tags: N-terminal GST; dsDNA, one strand shown
# T6 sequence: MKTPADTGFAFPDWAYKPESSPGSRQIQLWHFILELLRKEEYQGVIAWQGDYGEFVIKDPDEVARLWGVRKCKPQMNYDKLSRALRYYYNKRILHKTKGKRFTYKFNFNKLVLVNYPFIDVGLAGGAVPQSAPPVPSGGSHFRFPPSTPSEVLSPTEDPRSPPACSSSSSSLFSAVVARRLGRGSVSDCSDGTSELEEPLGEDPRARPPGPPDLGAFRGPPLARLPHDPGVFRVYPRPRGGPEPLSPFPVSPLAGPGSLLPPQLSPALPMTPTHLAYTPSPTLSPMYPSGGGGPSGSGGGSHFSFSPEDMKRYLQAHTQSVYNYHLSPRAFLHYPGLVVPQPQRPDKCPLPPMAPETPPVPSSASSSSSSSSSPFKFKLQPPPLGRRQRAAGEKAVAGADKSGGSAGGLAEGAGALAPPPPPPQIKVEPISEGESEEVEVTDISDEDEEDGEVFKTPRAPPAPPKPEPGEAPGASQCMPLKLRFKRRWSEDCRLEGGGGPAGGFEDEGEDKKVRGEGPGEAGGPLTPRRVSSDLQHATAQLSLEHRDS
# Procedure, shortened: as §1
# ETV3L = target: T7, ETV3L (Homo sapiens, UniProt Q6ZN32 1-361); conditions: protein: recombinant; tags: N-terminal GST; dsDNA, one strand shown
# T7 sequence: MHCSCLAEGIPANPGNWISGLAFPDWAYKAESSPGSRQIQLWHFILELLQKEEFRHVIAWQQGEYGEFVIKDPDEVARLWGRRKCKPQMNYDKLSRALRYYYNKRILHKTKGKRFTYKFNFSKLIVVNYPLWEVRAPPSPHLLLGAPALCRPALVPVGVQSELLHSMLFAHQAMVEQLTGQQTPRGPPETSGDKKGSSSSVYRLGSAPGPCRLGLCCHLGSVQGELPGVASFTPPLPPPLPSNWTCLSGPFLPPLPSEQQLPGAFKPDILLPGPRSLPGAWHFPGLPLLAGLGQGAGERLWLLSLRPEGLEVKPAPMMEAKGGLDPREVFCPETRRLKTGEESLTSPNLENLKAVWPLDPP
# Procedure, shortened: as §1
# ETS2 = target: T8, ETS2 (Homo sapiens, UniProt P15036 1-469); conditions: protein: recombinant; tags: N-terminal GST; dsDNA, one strand shown
# T8 sequence: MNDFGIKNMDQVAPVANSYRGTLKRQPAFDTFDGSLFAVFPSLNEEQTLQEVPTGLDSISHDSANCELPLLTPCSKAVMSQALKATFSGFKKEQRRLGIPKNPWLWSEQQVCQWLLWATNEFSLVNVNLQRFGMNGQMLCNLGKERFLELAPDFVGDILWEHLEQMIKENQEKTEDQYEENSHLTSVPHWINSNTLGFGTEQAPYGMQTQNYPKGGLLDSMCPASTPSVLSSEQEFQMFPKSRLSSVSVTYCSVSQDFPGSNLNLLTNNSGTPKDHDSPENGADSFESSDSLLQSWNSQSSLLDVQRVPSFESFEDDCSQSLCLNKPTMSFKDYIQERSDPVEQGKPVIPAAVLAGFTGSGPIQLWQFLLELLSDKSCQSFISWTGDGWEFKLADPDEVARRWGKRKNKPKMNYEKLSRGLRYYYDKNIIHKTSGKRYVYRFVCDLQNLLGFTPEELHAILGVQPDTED
# Procedure, shortened: as §1
# SPDEF = target: T9, SPDEF (Homo sapiens, UniProt O95238 1-335); conditions: protein: recombinant; tags: N-terminal GST; dsDNA, one strand shown
# T9 sequence: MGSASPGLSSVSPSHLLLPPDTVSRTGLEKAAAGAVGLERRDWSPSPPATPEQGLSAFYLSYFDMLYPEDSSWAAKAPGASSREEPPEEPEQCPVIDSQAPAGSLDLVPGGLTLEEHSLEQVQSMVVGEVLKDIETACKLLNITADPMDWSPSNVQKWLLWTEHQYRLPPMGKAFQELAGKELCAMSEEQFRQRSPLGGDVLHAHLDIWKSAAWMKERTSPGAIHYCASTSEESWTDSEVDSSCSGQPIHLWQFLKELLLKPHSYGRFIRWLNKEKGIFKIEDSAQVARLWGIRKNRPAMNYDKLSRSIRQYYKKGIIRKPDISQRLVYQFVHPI
# Procedure, shortened: as §1
# ETV7 = target: T10, ETV7 (Homo sapiens, UniProt Q9Y603 1-341); conditions: protein: recombinant; tags: N-terminal GST; dsDNA, one strand shown
# T10 sequence: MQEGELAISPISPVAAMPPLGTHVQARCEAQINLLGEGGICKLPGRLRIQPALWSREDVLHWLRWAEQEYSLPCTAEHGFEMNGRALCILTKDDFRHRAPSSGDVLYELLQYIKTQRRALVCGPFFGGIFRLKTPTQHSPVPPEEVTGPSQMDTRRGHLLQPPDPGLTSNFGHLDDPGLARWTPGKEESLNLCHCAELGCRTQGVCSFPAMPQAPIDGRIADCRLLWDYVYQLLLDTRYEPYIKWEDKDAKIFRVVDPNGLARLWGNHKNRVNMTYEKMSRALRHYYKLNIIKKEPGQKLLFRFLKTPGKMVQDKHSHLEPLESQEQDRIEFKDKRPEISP
# Procedure, shortened: as §1
# ELF5 = target: T11, ELF5 (Homo sapiens, UniProt Q9UKW6-2 1-255); conditions: protein: recombinant; tags: N-terminal GST; dsDNA, one strand shown
# T11 sequence: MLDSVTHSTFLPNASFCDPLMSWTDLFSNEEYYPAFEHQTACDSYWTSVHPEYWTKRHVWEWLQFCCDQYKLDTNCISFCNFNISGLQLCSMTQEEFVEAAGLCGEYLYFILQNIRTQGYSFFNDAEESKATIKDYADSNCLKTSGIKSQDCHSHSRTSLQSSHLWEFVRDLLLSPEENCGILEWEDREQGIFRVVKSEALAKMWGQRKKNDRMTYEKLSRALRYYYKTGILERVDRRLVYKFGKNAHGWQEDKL
# Procedure, shortened: as §1
# ETV3 = target: T12, ETV3 (Homo sapiens, UniProt P41162-2 1-143); conditions: protein: recombinant; tags: N-terminal GST; dsDNA, one strand shown
# T12 sequence: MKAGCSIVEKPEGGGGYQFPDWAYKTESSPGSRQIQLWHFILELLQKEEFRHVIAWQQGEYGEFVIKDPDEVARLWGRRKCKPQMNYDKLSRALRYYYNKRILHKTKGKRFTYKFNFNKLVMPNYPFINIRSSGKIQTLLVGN
# Procedure, shortened: as §1
# ETV6 = ETV6 (Homo sapiens, UniProt P41212 1-452); conditions: protein: recombinant; tags: N-terminal GST; dsDNA, one strand shown
# Procedure, shortened: as §1
# ETV5, sequence (P41161 whole entry): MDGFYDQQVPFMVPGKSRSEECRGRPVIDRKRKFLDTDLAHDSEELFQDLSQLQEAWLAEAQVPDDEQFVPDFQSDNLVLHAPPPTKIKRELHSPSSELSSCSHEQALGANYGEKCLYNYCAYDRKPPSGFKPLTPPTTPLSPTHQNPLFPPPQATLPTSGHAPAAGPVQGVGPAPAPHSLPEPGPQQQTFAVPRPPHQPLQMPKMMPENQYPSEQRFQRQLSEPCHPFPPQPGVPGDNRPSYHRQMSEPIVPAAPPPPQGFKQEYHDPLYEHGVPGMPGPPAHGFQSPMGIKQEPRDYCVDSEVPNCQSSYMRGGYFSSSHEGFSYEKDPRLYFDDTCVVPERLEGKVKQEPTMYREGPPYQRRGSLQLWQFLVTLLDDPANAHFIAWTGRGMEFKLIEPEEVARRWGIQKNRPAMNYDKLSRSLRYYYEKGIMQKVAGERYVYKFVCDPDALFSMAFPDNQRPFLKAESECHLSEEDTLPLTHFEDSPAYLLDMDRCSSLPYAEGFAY
# CRX, sequence (O43186 whole entry): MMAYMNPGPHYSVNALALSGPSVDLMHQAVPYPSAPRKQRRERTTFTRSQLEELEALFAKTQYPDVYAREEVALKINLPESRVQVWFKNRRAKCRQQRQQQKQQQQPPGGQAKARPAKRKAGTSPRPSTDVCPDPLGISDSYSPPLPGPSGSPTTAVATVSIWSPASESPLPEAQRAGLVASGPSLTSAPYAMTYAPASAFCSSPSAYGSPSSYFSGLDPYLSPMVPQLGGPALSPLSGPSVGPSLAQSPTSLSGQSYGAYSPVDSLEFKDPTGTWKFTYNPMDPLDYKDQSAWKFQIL
# ELF4, sequence (Q99607 whole entry): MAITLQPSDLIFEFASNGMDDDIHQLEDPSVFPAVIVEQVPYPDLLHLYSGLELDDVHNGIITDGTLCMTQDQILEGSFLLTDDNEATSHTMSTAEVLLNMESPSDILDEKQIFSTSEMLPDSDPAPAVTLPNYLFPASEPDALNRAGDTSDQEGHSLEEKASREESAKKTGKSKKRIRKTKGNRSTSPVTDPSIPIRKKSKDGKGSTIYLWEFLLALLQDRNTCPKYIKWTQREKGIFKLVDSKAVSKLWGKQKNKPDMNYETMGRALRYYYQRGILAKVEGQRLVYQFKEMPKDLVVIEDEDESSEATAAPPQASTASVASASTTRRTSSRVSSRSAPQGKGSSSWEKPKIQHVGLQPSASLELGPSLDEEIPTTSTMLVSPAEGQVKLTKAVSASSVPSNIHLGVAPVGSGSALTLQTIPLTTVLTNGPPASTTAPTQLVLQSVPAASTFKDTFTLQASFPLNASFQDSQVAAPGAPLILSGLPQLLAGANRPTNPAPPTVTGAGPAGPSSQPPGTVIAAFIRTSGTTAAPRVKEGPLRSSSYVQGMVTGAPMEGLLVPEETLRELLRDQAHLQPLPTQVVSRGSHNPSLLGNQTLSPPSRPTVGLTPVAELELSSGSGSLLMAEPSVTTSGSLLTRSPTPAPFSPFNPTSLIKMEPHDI
# ETV6, sequence (P41212 whole entry): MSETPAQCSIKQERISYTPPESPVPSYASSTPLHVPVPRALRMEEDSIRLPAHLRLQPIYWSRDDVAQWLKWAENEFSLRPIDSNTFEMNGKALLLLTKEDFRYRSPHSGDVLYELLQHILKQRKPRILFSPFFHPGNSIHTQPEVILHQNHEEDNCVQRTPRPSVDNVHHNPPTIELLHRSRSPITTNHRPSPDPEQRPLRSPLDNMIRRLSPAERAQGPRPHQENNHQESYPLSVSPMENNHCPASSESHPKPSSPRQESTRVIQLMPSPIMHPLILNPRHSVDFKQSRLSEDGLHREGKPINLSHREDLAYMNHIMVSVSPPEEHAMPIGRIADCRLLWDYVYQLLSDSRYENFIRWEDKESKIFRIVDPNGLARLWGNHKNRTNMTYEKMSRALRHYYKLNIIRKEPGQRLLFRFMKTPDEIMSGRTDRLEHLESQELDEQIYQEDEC
# HSF1, sequence (Q00613 whole entry): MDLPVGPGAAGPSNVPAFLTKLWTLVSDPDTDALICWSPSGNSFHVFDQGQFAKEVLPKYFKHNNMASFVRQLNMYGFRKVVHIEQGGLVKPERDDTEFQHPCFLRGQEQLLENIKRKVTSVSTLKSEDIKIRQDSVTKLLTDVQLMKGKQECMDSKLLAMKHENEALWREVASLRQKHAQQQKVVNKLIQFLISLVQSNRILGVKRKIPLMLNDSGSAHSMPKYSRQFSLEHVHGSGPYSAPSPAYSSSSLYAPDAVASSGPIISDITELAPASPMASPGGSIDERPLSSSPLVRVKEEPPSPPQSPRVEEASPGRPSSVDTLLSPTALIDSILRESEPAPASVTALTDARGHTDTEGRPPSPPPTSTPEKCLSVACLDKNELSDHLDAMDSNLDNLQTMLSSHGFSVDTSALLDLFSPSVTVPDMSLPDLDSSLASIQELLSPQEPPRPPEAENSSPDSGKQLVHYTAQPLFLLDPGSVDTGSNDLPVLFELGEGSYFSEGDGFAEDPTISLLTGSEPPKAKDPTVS
# ETV1, sequence (P50549 whole entry): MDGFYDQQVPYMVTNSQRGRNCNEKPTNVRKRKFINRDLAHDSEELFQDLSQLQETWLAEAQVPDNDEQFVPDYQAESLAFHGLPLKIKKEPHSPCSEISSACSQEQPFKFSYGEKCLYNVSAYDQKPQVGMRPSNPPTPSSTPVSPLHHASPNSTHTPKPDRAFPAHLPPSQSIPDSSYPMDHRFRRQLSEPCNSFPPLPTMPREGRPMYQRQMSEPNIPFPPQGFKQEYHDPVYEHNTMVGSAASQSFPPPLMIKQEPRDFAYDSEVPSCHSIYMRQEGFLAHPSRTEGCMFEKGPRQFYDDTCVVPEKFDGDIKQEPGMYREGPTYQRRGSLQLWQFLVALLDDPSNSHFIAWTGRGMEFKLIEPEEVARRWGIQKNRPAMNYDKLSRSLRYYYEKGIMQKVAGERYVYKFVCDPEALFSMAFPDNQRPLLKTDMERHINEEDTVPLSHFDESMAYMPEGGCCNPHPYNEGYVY
sequence,measurement,setting,value
TATGGA,binding signal,FEV,"1.05 fold enrichment (6-mer frequency, TF over GST control)"
same,binding signal,ETV5,"1.12 fold enrichment (6-mer frequency, TF over GST control)"
same,binding signal,HSF1,"1.33 fold enrichment (6-mer frequency, TF over GST control)"
same,binding signal,SPIC,"1.14 fold enrichment (6-mer frequency, TF over GST control)"
same,binding signal,ELF4,"1.07 fold enrichment (6-mer frequency, TF over GST control)"
same,binding signal,ELK4,"1 fold enrichment (6-mer frequency, TF over GST control)"
same,binding signal,ETV2,"1.25 fold enrichment (6-mer frequency, TF over GST control)"
same,binding signal,ELF3,"1.15 fold enrichment (6-mer frequency, TF over GST control)"
same,binding signal,CRX,"1.4 fold enrichment (6-mer frequency, TF over GST control)"
same,binding signal,ETV1,"1.12 fold enrichment (6-mer frequency, TF over GST control)"
same,binding signal,ERF,"1.16 fold enrichment (6-mer frequency, TF over GST control)"
same,binding signal,ETV3L,"1.13 fold enrichment (6-mer frequency, TF over GST control)"
same,binding signal,ETS2,"1.12 fold enrichment (6-mer frequency, TF over GST control)"
same,binding signal,SPDEF,"1.18 fold enrichment (6-mer frequency, TF over GST control)"
same,binding signal,ETV7,"1.26 fold enrichment (6-mer frequency, TF over GST control)"
same,binding signal,ELF5,"1.08 fold enrichment (6-mer frequency, TF over GST control)"
same,binding signal,ETV3,"1.22 fold enrichment (6-mer frequency, TF over GST control)"
same,binding signal,ETV6,"1.05 fold enrichment (6-mer frequency, TF over GST control)"

# Reference: PMC7862700, “An all-to-all approach to the identification of sequence-specific readers for epigenetic DNA modifications on cytosine”
